According to the supplement of paper PMC8728848:
This excerpt belongs to a sample that is enriched for the strongest signals.

What was measured:
Experiment in all cases: glycan array binding signal (z-score within array); higher = stronger binding
Details in all cases: glycan notation: IUPAC condensed, linker removed
[1] = target: Fuc(a1-2)Gal(b1-3)GlcNAc(b1-2)Man(a1-3)[Fuc(a1-2)Gal(b1-3)GlcNAc(b1-2)Man(a1-6)]Man(b1-4)GlcNAc(b1-4)GlcNAc
Method in brief: (§1)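 Arrays were curated from the Consortium for Functional Glycomics database, 3228 in total, and kept only where the protein sequence was available. Binding is expressed as a within-array Z-score. This score was averaged across arrays of the same protein sequence at different concentrations or buffers and across linkers, and negative values can be read as non-binding.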

[2] = target: Fuc(a1-2)Gal(b1-3)GlcNAc(b1-3)[Fuc(a1-3)[Gal(b1-4)]GlcNAc(b1-6)]Gal(b1-4)Glc
Method in brief: as §1

[3] = target: Fuc(a1-2)Gal(b1-3)[Fuc(a1-4)]GlcNAc
Method in brief: as §1

[4] = target: Fuc(a1-2)Gal(b1-4)GlcNAc(b1-2)[Fuc(a1-2)Gal(b1-4)GlcNAc(b1-4)]Man(a1-3)[Fuc(a1-2)Gal(b1-4)GlcNAc(b1-2)Man(a1-6)]Man(b1-4)GlcNAc(b1-4)GlcNAc
Method in brief: as §1

[5] = target: Fuc(a1-2)[Gal(a1-3)]Gal(b1-3)GlcNAc
Method in brief: as §1

[6] = target: Fuc(a1-2)[GalNAc(b1-3)]Gal
Method in brief: as §1

[7] = target: Fuc(a1-3)[Gal(b1-4)]GlcNAc(b1-3)GalNAc
Method in brief: as §1

Gal(a1-3)Gal(b1-4)Glc = target: Gal(a1-3)Gal(b1-4)Glc
Method in brief: as §1

Gal(a1-3)Gal(b1-4)GlcNAc = target: Gal(a1-3)Gal(b1-4)GlcNAc
Method in brief: as §1

[8] = target: Gal(a1-3)[Gal(a1-4)]Gal(b1-4)GlcNAc
Method in brief: as §1

Gal(a1-4)Gal(b1-4)GlcNAc = target: Gal(a1-4)Gal(b1-4)GlcNAc
Method in brief: as §1

[9] = target: Gal(b1-3)Gal(b1-4)GlcNAc(b1-2)Man(a1-3)[Gal(b1-3)Gal(b1-4)GlcNAc(b1-2)Man(a1-6)]Man(b1-4)GlcNAc(b1-4)GlcNAc
Method in brief: as §1

[10] = target: Gal(b1-3)GalNAc(b1-3)Gal(a1-4)Gal(b1-4)Glc
Method in brief: as §1

Gal(b1-3)GlcNAc = target: Gal(b1-3)GlcNAc
Method in brief: as §1

[11] = target: Gal(b1-3)GlcNAc(b1-3)Gal(b1-4)GlcNAc(b1-6)[Gal(b1-3)GlcNAc(b1-3)]Gal(b1-4)Glc
Method in brief: as §1

[12] = target: Gal(b1-3)[Fuc(a1-4)]GlcNAc
Method in brief: as §1

[13] = target: Gal(b1-3)[Fuc(a1-4)]GlcNAc(b1-2)Man(a1-3)[Gal(b1-3)[Fuc(a1-4)]GlcNAc(b1-2)Man(a1-6)]Man(b1-4)GlcNAc(b1-4)[Fuc(a1-6)]GlcNAc
Method in brief: as §1

[14] = target: Gal(b1-3)[Fuc(a1-4)]GlcNAc(b1-3)Gal(b1-4)GlcNAc
Method in brief: as §1

Gal(b1-4)Gal = target: Gal(b1-4)Gal
Method in brief: as §1

[15] = target: Gal(b1-4)GlcNAc(b1-3)Gal(b1-3)GlcNAc
Method in brief: as §1

[16] = target: Gal(b1-4)GlcNAc(b1-3)Gal(b1-4)[Fuc(a1-3)]GlcNAc(b1-3)Gal(b1-4)[Fuc(a1-3)]GlcNAc
Method in brief: as §1

[17] = target: Gal(b1-4)GlcNAc(b1-3)[GlcNAc(b1-6)]Gal(b1-4)GlcNAc
Method in brief: as §1

Gal3S(b1-3)GalNAc = target: Gal3S(b1-3)GalNAc
Method in brief: as §1

Gal3S(b1-4)GlcNAc6S = target: Gal3S(b1-4)GlcNAc6S
Method in brief: as §1

Gal3S6S(b1-4)GlcNAc6S = target: Gal3S6S(b1-4)GlcNAc6S
Method in brief: as §1

Gal6S(b1-3)GlcNAc6S = target: Gal6S(b1-3)GlcNAc6S
Method in brief: as §1

Gal6S(b1-4)GlcNAc = target: Gal6S(b1-4)GlcNAc
Method in brief: as §1

[18] = target: GalNAc(b1-3)Gal(a1-4)Gal(b1-4)GlcNAc
Method in brief: as §1

Glc(a1-4)Glc = target: Glc(a1-4)Glc
Method in brief: as §1

Glc(b1-4)Glc = target: Glc(b1-4)Glc
Method in brief: as §1

B1: SEX4 (Arabidopsis thaliana), Q944A8 (protein)
chain: TQAMGAVLTYRHELGMNYNFIRPDLIVGSCLQTPEDVDKLRKIGVKTIFCLQQDPDLEYFGVDISSIQAYAKKYSDIQHIRCEIRDFDAFDLRMRLPAVVGTLYKAVKRNGGVTYVHCTAGMGRAPAVALTYMFWVQGYKLMEAHKLLMSKRSCFPKLDAIRNATIDILTGLKRKTVTLTLKDKGFSRVEISGLDIGWGQRIPLTLGKGTGFWILKRELPEGQFEYKYIIDGEWTHNEAEPFIGPNKDGHTNNYAKVVDDPTSVDGTTRERLSSEDPELLEEERSKLIQFLETCSEAEV
- glycan array binding signal (z-score) [1]: -0.14
- glycan array binding signal (z-score) [2]: -0.488
- glycan array binding signal (z-score) [3]: -0.43
- glycan array binding signal (z-score) [4]: 3.41
- glycan array binding signal (z-score) [5]: -0.101
- glycan array binding signal (z-score) [6]: -0.555
- glycan array binding signal (z-score) [7]: 2.34
- glycan array binding signal (z-score) (Gal(a1-3)Gal(b1-4)Glc): -0.237
- glycan array binding signal (z-score) (Gal(a1-3)Gal(b1-4)GlcNAc): 0.108
- glycan array binding signal (z-score) [8]: -0.539
- glycan array binding signal (z-score) (Gal(a1-4)Gal(b1-4)GlcNAc): -0.482
- glycan array binding signal (z-score) [9]: -0.329
- glycan array binding signal (z-score) [10]: -0.231
- glycan array binding signal (z-score) (Gal(b1-3)GlcNAc): -0.554
- glycan array binding signal (z-score) [11]: -0.273
- glycan array binding signal (z-score) [12]: -0.398
- glycan array binding signal (z-score) [13]: -0.406
- glycan array binding signal (z-score) [14]: 0.013
- glycan array binding signal (z-score) (Gal(b1-4)Gal): -0.4
- glycan array binding signal (z-score) [15]: -0.483
- glycan array binding signal (z-score) [16]: -0.35
- glycan array binding signal (z-score) [17]: -0.354
- glycan array binding signal (z-score) (Gal3S(b1-3)GalNAc): -0.502
- glycan array binding signal (z-score) (Gal3S(b1-4)GlcNAc6S): 0.229
- glycan array binding signal (z-score) (Gal3S6S(b1-4)GlcNAc6S): 2.76
- glycan array binding signal (z-score) (Gal6S(b1-3)GlcNAc6S): 1.27
- glycan array binding signal (z-score) (Gal6S(b1-4)GlcNAc): 0.104
- glycan array binding signal (z-score) [18]: -0.406
- glycan array binding signal (z-score) (Glc(a1-4)Glc): -0.393
- glycan array binding signal (z-score) (Glc(b1-4)Glc): -0.561
